# According to the supplement of paper PMC10105736:
# Values without a mark were called inactive.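 The calls were made as follows: active = MAPPIT score above the 99th percentile of random reference set scores in the same batch; inactive = at or below it.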
# B1: MP1 (protein)
# chain: MEPHFFFTVLWMLLMGTSSTYAQEIFGYCRTPDENSGTCINLRECGYLFELLQSEEVTEQDRRFLQASQCGYRNGQVLEKHFCFTNVQICCANSRMRNQQPQWGNHPQPTQTTKPTKRSGTKLLPMAPNCGENFGDRVVGGNETTKREFPWMALIEYTKPGNVKGHHCGGSLINHRYVLTAAHCVSAIPSDWELTGVRLGEWDASTNPDCTVGKNGRRDCNEPYVDYPVEERIPHPQYPGNSRDQLNDIALLRLRDEVQYSDFILPVCLPTLASQHNNIFLGRKVVVAGWGRTETNFTSNIKLKAELDTVPTSECNQRYATQRRTVTTKQMCAGGVEGVDSCRGDSGGPLLLEDYSNGNSNYYIAGVVSYGPTPCGLKGWPGVYTRVEAYLNWIENNVRA
# B2: bin3 (protein)
# chain: MEKRLSDSPGDCRVTRSTMTPTLRLDQTSRQEPLPQQPDNGPAAAPGKSKSPTPLPGKSQAAQHHQFRAPQQQQGPKNRNKAWSKRQHKAGGKHNPSACVGASSGQAQSTGSSVIAATLLPTAASAHKADLENIQNIHNKNLTAGGGVNHHGNAGTAHHGGGGGAGAHHAAAGGHHHHHNTRLAQNAAAGGASGGGTIQMHKKMLRGHHHHVLCAGNNANHTCCLVTGCNGSSIGGVGVAGSGGATASAGGGGASCKEAQSCKDTSSLSGNSSIAGSAGAGNAVHYCCGRSKFFLPEKRLRKEVIVPPTKFLLGGNISDPLNLNSLQNENTSNASSTNNTPATTPRQSPITTPPKVEVIIPPNIHDPLHLLDPVDSMEYEKQLTSPMKRAGPGGGMLHHRQHHYRTRKNRKRRRFDSNNTSHAGDEGGVGSELTDEPPLPAATSSLAASPVAAPLNVGGSLLLSESAAPAPGETAEMGQQQEQAHVHSPQSASTTTTAAEMPTPTPTSAAAATATAEHKEQSAPAPTATSSPQRQQQHVAAAAEELPTPETSAAAETPAEEMLLSCSATSASLVASTLAERRASRDLRLDLSSTCYGVGGTGLSFGGSISSSVGSSFGGGGRKRKISESSTSQKSKKFHRHDAMDKIVSPVVPQPGAWKRPPRILQPSGARKPSTRRSTSVSESELLSPVEEQPPKQLPLIGVEIPRDDTPDLPDHGLGSPLSTTSGATSHTAGEQDSLAGVDISMGDTLGSGVVGKAPLTSSLMLEPAKIPPIKMLPKFRADGLKYRYGNFDRYVDFRQMNEFRDVRLQVFQRHVELFENKDILDIGCNVGHMTITVARHLAPKTIVGIDIDRELVARARRNLSIFVRIPKEEKLLEVKAEPTVDAKANIAVKDETSGAAHKKTRRGKRRRKVHQGIHHHHHHHHDLEQLQQQQKLNSLLVKPHEFFPISFPLTYGRIPRILSSSKSPNMLGNKNQFPANVFFRHTNYVLKDESLMASDTQQYDLILCLSVTKWIHLNFGDNGLKMAFKRMFNQLRPGGKLILEAQNWASYKKKKNLTPEIYNNYKQIEFFPNKFHEYLLSSEVGFSHSYTLGVPRHMNKGFCRPIQLYAKGDYTPNHVRWSDAYYPQTPYEAYRGIYATLPVHRMGGGGSSAGGSNSGHAQMLHLSSSSRSQNYDTPHYAGSASGSASCRQTPMYQPTYNPLETDSYQPSYDMEYLNHMYVFASPLYQTVWSPPASLRKSSSHTPVFGSVRDAELDGDGSGGGGSGGGSYHRHVYPPNDDTCSPNANACNAFNSIRDADTDDSNQLPGGSRRHVYATNCGESSSSPQVNHHDAVGEFVDGLMDDEQKSSTGGGTGGAAYCDLSDA
# B3: Hel25E (protein)
# chain: MADNDDLLDYEDEEQTETTAVENQEAPKKDVKGTYVSIHSSGFRDFLLKPEILRAIVDCGFEHPSEVQHECIPQAVLGMDILCQAKSGMGKTAVFVLATLQQLEPSDNNTCHVLVMCHTRELAFQISKEYERFSKYMPTVKVAVFFGGMAIQKDEETLKSGTPHIVVGTPGRILALIRNKKLNLKLLKHFVLDECDKMLEQLDMRRDVQEIFRSTPHGKQVMMFSATLSKDIRPVCKKFMQDPMEVYVDDEAKLTLHGLQQHYVNLKENEKNKKLFELLDVLEFNQVVIFVKSVQRCVALSQLLTEQNFPAIGIHRGMTQEERLNRYQQFKDFQKRILVATNLFGRGMDIERVNIVFNYDMPEDSDTYLHRVARAGRFGTKGLAITFVSDENDAKILNEVQDRFDVNISELPEEIDLSTYIEGR
# B4: CG2678 (protein)
# chain: MMHSAKNVCRTCMDETGTLVDIFANVRDPVLDEPEMSLSHILARCTERPVKRGDLLPQFICVSCVLAVQNAFRFKWQSEQSYQHFFRVLNQSGAPENQVHLAACNGDKNQIINQKMQLKSDRQQDTQQMTKTQKPDDDLSQKQTLQAKLQEGNIDGPPESFTLHPRKRTCRTEEQADMIPKEATRSTKMICDADGYYNCPHCSKRFCSQTQLRTHITDLCNRCPYCPRTYMQKSNLKRHLRNHLSKPAHKCFHCSKAFMRKDHLKRHLRTHDSDGPLSCSQCSAVFIEHVQLEIHRREHKQRPGSSKSESTKDPDSDDSDQAQDLKPKWTKNTFNGTCSIPPMLKPKPICDICQKKFSSVYALKRHMLTHNRQHHLKKCTYCSEEFKTEKHLKRHERGHMGDLFRCEFCSLVFVDVNYLRKHKKRIHSNNVIAM
# B5: CG5532 (protein)
# chain: MPVDWFGYVYAATVAAGGIMGYAKAGSIPSLGAGLAFGALLGYGAHLNSQDTPRPLLQLGTSLFLAGLMGARWNRSGKLMPAGMVCMLSVAALVKNLATYNRYLMPAGTKAP
# What was measured:
# Experiment in all cases: MAPPIT interaction score (arbitrary units); higher = stronger binary interaction signal, active = hit call of the paper
# CG2021 = conditions: MAPPIT configuration: N-N; pair source set: DPIM
# CG2017 = conditions: MAPPIT configuration: N-N; pair source set: screen_1
# CG2199 = conditions: MAPPIT configuration: N-N; pair source set: Curagen_low_conf
# Paics = conditions: MAPPIT configuration: N-N; pair source set: DPIM
# CG1971 = conditions: MAPPIT configuration: N-N; pair source set: Curagen_high_conf
# CG9986 = conditions: MAPPIT configuration: N-N; pair source set: Curagen_low_conf
# Mdr49 = conditions: MAPPIT configuration: N-N; pair source set: Lit-BS-16
# PAN3 = conditions: MAPPIT configuration: N-N; pair source set: Curagen_low_conf
# CG17991 = conditions: MAPPIT configuration: N-C; pair source set: screen_4
# park = conditions: MAPPIT configuration: N-C; pair source set: screen_4
# 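Also: HEK293T cells with Epo stimulation, STAT-responsive firefly luciferase reporter, fold induction versus unstimulated cells divided by the larger fold induction of two negative controls lacking either bait or prey.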
binder,measurement,setting,value
B1,MAPPIT interaction score,CG2021,-0.105
B2,MAPPIT interaction score,CG2017,0.262
B3,MAPPIT interaction score,CG2199,-0.422
same,MAPPIT interaction score,Paics,1.6
B4,MAPPIT interaction score,CG1971,-0.147
same,MAPPIT interaction score,CG9986,-0.191
same,MAPPIT interaction score,Mdr49,-0.0532
same,MAPPIT interaction score,PAN3,-0.0312
B5,MAPPIT interaction score,CG17991,0.124
same,MAPPIT interaction score,park,0.413
